Screening data: PubChem, National Center for Advancing Translational Sciences (NCATS)
Giardia killer = kills Giardia lamblia | Giardia lamblia trophozoite viability | activity change, % at 7.66 µM, hits read low | 340,000 compounds, 0.15% hits; in the data active means activity change below about -80%; inconclusive means between about -30% and that limit;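 further: parasites exposed to compound for two days anaerobically before the ATP read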
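Trophozoites 100 cells/well + cpd; 48 hrs, 37 deg C, anaerobic. ATPLite 1-Step added, 15-30 min RT, luminescence read (ATP-based viability).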
TDP1 inh = blocks human tyrosyl-DNA phosphodiesterase 1. Potency, µM (series often up to 130 µM), actives largely listed as inhibitors. recombinant TDP1, AlphaScreen DNA substrate cleavage. 350,000 compounds, 0.28% hits; further: nearly all actives have a fitted effect of over 40% in size
Target sequence (Q9NUW8 whole entry, looked up): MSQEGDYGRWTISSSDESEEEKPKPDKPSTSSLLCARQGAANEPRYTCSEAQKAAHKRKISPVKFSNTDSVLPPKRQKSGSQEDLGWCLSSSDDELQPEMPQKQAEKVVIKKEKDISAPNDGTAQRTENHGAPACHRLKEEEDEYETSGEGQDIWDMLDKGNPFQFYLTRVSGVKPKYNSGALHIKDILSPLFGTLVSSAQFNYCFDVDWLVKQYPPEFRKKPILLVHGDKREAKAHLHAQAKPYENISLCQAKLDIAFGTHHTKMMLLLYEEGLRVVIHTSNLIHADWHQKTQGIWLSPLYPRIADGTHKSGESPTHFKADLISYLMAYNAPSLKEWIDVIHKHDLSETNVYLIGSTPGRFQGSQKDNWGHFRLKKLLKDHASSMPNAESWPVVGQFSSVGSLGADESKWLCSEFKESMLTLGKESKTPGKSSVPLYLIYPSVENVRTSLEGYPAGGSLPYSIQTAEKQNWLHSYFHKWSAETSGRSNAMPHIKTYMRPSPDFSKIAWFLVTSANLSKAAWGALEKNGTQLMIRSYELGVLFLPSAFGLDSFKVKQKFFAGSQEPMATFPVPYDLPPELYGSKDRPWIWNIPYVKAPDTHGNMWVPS
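AlphaScreen read-out: signal falls as enzyme removes the 3' tyrosine-FITC from a 5'-biotinylated DNA oligo (15 nM, 5 min, RT). Enzyme was E. coli-made recombinant Tdp1 at 1 nM, exposed to compound for 15 min beforehand; beads 10 ug/ml, 10 min.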
TDP1 cell CPT = growth inhibition of DT40 Tdp1-/-;hTDP1 cells with camptothecin (screen for TDP1 inhibitors) | chicken DT40 Tdp1-/-;hTDP1 cells + 20 nM CPT, ATP luminescence, 48 h | Potency, µM (titrated, usually from 46.2 µM), actives largely listed as inhibitors | 420,000 compounds, 12% hits | AID 686979; further: nearly all actives have a fitted effect of over 55% in size
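Chicken DT40 Tdp1-/- cells complemented with human TDP1, 400 cells/well, exposed to compounds plus 20 nM camptothecin for at least 48 h at 37 C; viability read as ATP content by CellTiter-Glo luminescence.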
ELG1 DNA repair = blocks ELG1-dependent DNA repair in HEK293T cells. HEK293T ELG1-luciferase reporter, luminescence, 16 h; DNA damage induced by 5-fluorouridine. Potency, µM (top dose mostly 46.1 µM), actives largely listed as inhibitors. 330,000 compounds, 2.3% hits. AID 504467; further: nearly all actives have a fitted effect of over 55% in size
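Reporter activity after DNA damage by 5-fluorouridine is monitored. Compound-treated cells incubate 16 hr at 37 °C, then ONE-Glo is added for 30 min before luminescence reading.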
IL-1B inflam inh = inhibitors of inflammasome signaling (IL-1 beta secretion) | THP-1 LPS/ATP IL-1B secretion, AlphaLISA, 16 h; active compounds read low | activity change, % at 57.5 µM | 360,000 compounds, 4.7% hits | AID 743279; in the data active means activity change below about -50%; inconclusive means mostly about -30% to -49%
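Secreted IL-1B measured by AlphaLISA bead assay after 16 h compound exposure of THP-1 cells; compounds (final up to 57.5 uM) added 1 h before LPS (250 ng/mL) and ATP (1.25 mM) stimulation; lower signal means less secretion.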
TDP1 cell noCPT = qHTS for Inhibitors of human tyrosyl-DNA phosphodiesterase 1 (TDP1): qHTS in cells in absence of CPT; DT40 Tdp1-/- hTDP1 cells, no CPT, ATP luminescence, 48 h; Potency, µM (titrated, usually from 46.2 µM), most hits filed as inhibitors; 420,000 compounds, 15% hits; further: nearly all actives have a fitted effect of over 55% in size
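A cellular qHTS used chicken DT40 cells lacking endogenous Tdp1 but carrying stably transfected human TDP1. Compounds were applied without camptothecin, and cell growth kinetics were judged by ATP-dependent luminescence after ≥48 hr.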
Hits are given with their value; i = inactive; ? = inconclusive; nt = no result shown; ! = a repeat was not active; [ ] = another dose, or the depositor's remark. Only some compounds are listed: those with a hit (about 19% of all), similar ones and a draw of the others. Unless noted, the call rests on the fitted dose curve; in most records, active means well fitted curve in the direction sought with a large enough effect; inconclusive means small, poorly fitted or top-dose-only effect, or another doubt; inactive means no such curve, though single readings can be large; an effect the other way counts as inactive or inconclusive.

SMILES	Giardia killer	TDP1 inh	TDP1 cell CPT	ELG1 DNA repair	IL-1B inflam inh	TDP1 cell noCPT
O=S(=O)(c1ccc(F)cc1)c1nc(-c2ccccc2F)oc1N1CCCCC1	i	i	?	i	i	?
O=C(NCCc1ccccc1)c1ccc(NC(=O)C2CCCCC2)cc1	i	nt	i	nt	i	i
COc1ccc(NC(=O)CC2C(=O)NCCN2C(=O)Nc2ccc(C(F)(F)F)cc2)cc1 (stereo not given)	i	i	i	i	-79	i
CCCc1noc(-c2ccc(N3CCCCC3)c([N+](=O)[O-])c2)n1	nt	i	?	nt	nt	?
Cc1cccc(Oc2sc(C(=O)c3ccccc3)c(N)c2C#N)c1	i	i	?	?	-86	?
COc1cc(-c2cc(C(=O)Nc3ccccc3N3CCOCC3)c3ccccc3n2)cc(OC)c1OC	i	i	18.4µM	5.8µM	-66.9	20.6µM
CC(C)NS(=O)(=O)c1ccc(CCC(=O)N2CCCC2)cc1	i	i	i	i	i	i
CCOC(=O)c1ccc(NC(=O)c2cc3c(n(-c4ccc(C)cc4)c2=O)CC(C)(C)CC3=O)cc1	nt	nt	i	nt	nt	?
Cc1cc(C)cc(-n2c(SCC(=O)Nc3cccc(S(=O)(=O)NC4=NCCCCC4)c3)nc3ccccc3c2=O)c1	i	i	18.4µM	i	i	?
COc1cc(=O)n2c(c1C(=O)N(C)Cc1nonc1C)CCN(Cc1cc(F)ccc1F)CC2	nt	nt	i[9.04 µM]	nt	nt	i
Cc1ccc(S(=O)(=O)NCc2ccncc2)cc1C(=O)NCC(C)C	i	i	15µM	i	i	?
CCCn1c2ccccc2c2cnn(CC(=O)NCc3ccccc3Cl)c(=O)c21	nt	i	?	nt	nt	?
CC(C)N(Cc1nc(-c2ccc(Cl)cc2)no1)C(=O)c1cccs1	i	i	i	?	i	?
COc1ccc(/C=C2\C(=O)NCC(=O)N2Cc2ccccc2)cc1	i	i	14.6µM	i	i	20.6µM
CCNc1sc(C(=O)OCC)c(N)c1C#N	i	i	i	i	i	i
NC(N)=NCCC[C@H](N)C(=O)NCC(=O)N[C@@H](CC(=O)O)C(=O)N[C@@H](CO)C(=O)O	nt	i	nt	nt	nt	nt
CNC(=O)[C@H]1O[C@@H](n2cnc3c(NCc4cccc(I)c4)nc(Cl)nc32)[C@H](O)[C@@H]1O	i	i	?	i	-89	21µM!
O=C(CSc1nnc(CNC(=O)c2cccs2)o1)Nc1ccc(Cl)cc1	i	i	i	i	i	i
O=C(CN1C2=NCCN2c2ccccc21)c1ccc(Br)s1	i	i	18µM	i	i	?
COc1ccc(CCC(=O)Nc2ncc(C)s2)cc1OC	i	nt	i	i	i	i
COc1ccc(C(=O)NCCNc2ccccc2[N+](=O)[O-])cc1	?	i	?	?	?	i
Cc1ccc(C)c(NC(=O)CN2C(=O)CSc3nc(C)cc(C)c32)c1	nt	i	i	nt	nt	i
Cc1ccccc1OCCn1cc(C(=O)C(=O)N2CCOCC2)c2ccccc21	i	i	i	i	i	?
Cc1ccc(Cl)cc1N1CCN(C(=O)COc2ccc3c(c2)CCC3)CC1	i	i	i	i	-72	21µM
CCCCCCCCC(=O)N/N=C/c1cccc(Br)c1	i	i	i	i	-59.9	i
SMILES	Giardia killer	TDP1 inh	TDP1 cell CPT	ELG1 DNA repair	IL-1B inflam inh	TDP1 cell noCPT
Cc1ccc(-n2c(SCC(=O)NCc3ccco3)nc3sc4c(c3c2=O)CC(C)(C)SC4)cc1	i	i	i	i	i	i
O=C(N/N=C/c1cccc(O)c1)NC1CCCCC1	i	i	i	?	i	i
CCN1CCN(S(=O)(=O)c2ccc(Cl)c(C(=O)N(CCc3ccccc3)Cc3ccccc3)c2)CC1	i	nt	23µM	nt	i	23µM
CO/N=C\c1cc(C(=O)c2ccc(Cl)cc2Cl)cn1C	i	i	i	i	-62	?
CC(C)(NS(=O)(=O)OCC(Cl)(Cl)Cl)c1ccccc1	i	nt	i	i	i	i
COC(=O)c1ccccc1SC(CC(=O)c1ccccc1)c1ccc(F)cc1 (stereo not given)	i	?	18µM	?	?	23µM
COC(=O)C1C(=O)C2=C(CC1C)NC(C)=C(C(=O)OCc1ccc(OC)cc1)C2c1ccc(C)o1 (stereo not given)	i	i	?	?	i	10.3µM
Cc1ccc(CNC(=O)c2cc(C)nc3c2c(C)nn3-c2ccc(C)cc2)cc1	nt	i	?	nt	nt	?
CC(C)NC(=O)COC(=O)C1CSC2(c3ccc(Br)cc3)CCC(=O)N12 (stereo not given)	i	i	i	i	i	i
CCOC(=O)Cn1c(=O)oc2cc(S(=O)(=O)N3CCN(c4ccc(Cl)cc4)CC3)ccc21	nt	i	?	nt	nt	?
CCOC(=O)Cc1csc(NC(=O)c2cc(C)c(C)s2)n1	i	i	?	i	i	23µM
CCn1c(=O)cc(SCC(=O)Nc2ccc(C)cn2)c2ccccc21	i	i	?	?	?	29µM
CC(C)Sc1nc(SCC(=O)NCc2ccco2)c2c3c(sc2n1)COC(C)(C)C3	i	i	?	2.3µM	i	?
COc1ccccc1Nc1c2c(nc3ccc(NC(=O)c4ccccc4F)cc13)CCCC2	nt	i	5.17µM	nt	nt	16.4µM
O=C1c2ccccc2NC(c2ccccc2O)N1Cc1ccco1 (stereo not given)	i	i	?	nt	nt	15.8µM
CC(=O)Nc1ccc(CN2C(=O)C(Cc3ccccc3)ON=C2c2ncccc2C)cc1 (stereo not given)	nt	nt	?	nt	i	?
COCCn1c(C)cc(C(=O)COC(=O)c2ccc3ncsc3c2)c1C	i	i	13µM	?	i	15µM
CN(C)/C=C/C(=C\C(=O)C(F)(F)F)Nc1ccc(C(F)(F)F)cc1	i	i	?	i	i	18µM
CN(C(=O)COC(=O)CSc1ccc([N+](=O)[O-])cc1)c1ccccc1	i	i	23µM	i	i	29µM
COc1ccc(S(=O)(=O)c2c(N)n(Cc3ccco3)c3nc4ccccc4nc23)cc1	i	i	18µM	?	i	i
Cc1cccc(CN2CCc3c(OCC(=O)N4CCCc5ccccc54)cccc3C2=O)c1	i	i	4.61µM	?	?	5.8µM
COc1ccc(CC(=O)Nc2sc3c(c2C(N)=O)CCCC3)cc1	i	nt	i	?	i	?
COc1ccc(-n2nnnc2SCC(=O)NCCc2ccccc2)cc1	nt	i	i	nt	nt	?
